Measured values taken from PubChem BioAssay AID1508602 (The Scripps Research Institute Molecular Screening Center, 2020).
Where “and” joins values, the source holds several entries; their conditions need not be identical. Equal entries are not always repeated. The campaign covered roughly 650,000 compounds. About 6,800 (1%) were called active. Cut-off read from the data, not from the text of the source: active = activation above about 4.9%; inactive = the rest. The sample as a whole holds a higher share of actives than the screen did. Some structures have more than one record in an assay (separate samples or runs), and their calls can disagree.

The molecules below were run against G-protein coupled receptor 151 (Homo sapiens) (UniProt Q8TDV0) (assay: activates the human receptor GPR151, primary screen, cell-based, PathHunter beta-arrestin, luminescence (AID 1508602;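 note: 0% = median of compound wells and 100% = cells with positive control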)). Details: PathHunter beta-arrestin GPR151 cells, at 11.2 µM, stronger effect = higher value.
Chain of G-protein coupled receptor 151 (Homo sapiens) (Q8TDV0 whole entry, looked up): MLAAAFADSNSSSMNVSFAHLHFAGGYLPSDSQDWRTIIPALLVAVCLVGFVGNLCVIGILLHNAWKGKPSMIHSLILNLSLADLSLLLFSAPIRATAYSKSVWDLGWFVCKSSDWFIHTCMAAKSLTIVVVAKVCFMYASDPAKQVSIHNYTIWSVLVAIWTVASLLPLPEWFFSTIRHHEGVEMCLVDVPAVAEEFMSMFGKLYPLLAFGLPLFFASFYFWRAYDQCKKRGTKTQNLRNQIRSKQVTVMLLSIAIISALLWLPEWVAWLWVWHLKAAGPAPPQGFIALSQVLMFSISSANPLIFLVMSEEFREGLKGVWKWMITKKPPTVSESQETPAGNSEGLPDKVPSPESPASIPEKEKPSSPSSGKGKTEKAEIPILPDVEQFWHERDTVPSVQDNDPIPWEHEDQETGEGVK

| SMILES | activation |
| --- | --- |
| COc1ccc(NC(=S)NC(=O)c2ccc([N+](=O)[O-])cc2)c(OC)c1 | 3.1% (inactive) |
| Cc1c(C)c2ccc(O)c(I)c2oc1=O | 0.449% (inactive) |
| O=C(Nc1ccc2[nH]ncc2c1)N1CCCNCC1 | 5.34% (active) |
| COc1ccc(NCN2C(=O)c3cc(Cl)c(Cl)cc3C2=O)cc1 | -1.71% (inactive) |
| CC(C)NCCOCCOc1ccc(I)cc1 | 0.568% (inactive) |
| CCC(C)C(=O)N1CCc2c(C(=O)NCc3ccsc3)c(OC)cc(=O)n2CC1 (stereo not drawn) | 0.148% (inactive) |
| CCC(=O)N1CCc2cc(S(=O)(=O)CCC(=O)Nc3ccc(C(=O)OC)cc3)ccc21 | 0.246% (inactive) |
| CC1(C)C(=O)C2(C(=O)Nc3cccc(C(F)(F)F)c3)CCC1C2 (stereo not drawn) | -0.111% (inactive) |
| COc1ccc(NC(=O)c2ccc(F)c3ccccc23)cc1 | 0.361% (inactive) |
| COc1cccc(-c2nnc(SCC(=O)NCc3ccccc3)o2)c1 | -0.0263% (inactive) |
| Cc1cc(NC(=O)CSc2nc(=O)cc(N)n2-c2ccc(F)cc2)no1 | -0.189% (inactive) |
| NC(=S)N/N=C/c1ccc([N+](=O)[O-])cc1 | -0.328% (inactive) and 5.02% (active) |
| COC(Cn1c(=S)[nH]c2cc3ccccc3cc2c1=O)OC | 0.597% (inactive) |
| O=C1/C(=C\c2cccs2)SC(=S)N1Cc1ccco1 | -0.646% (inactive) |
| CCc1cc(C(=O)COc2ccc([N+](=O)[O-])cc2)c(O)cc1O | -0.273% (inactive) |
| Cc1ccc(S(=O)(=O)NCc2csc(-c3ccccc3)n2)cc1 | 4.76% (inactive) |
| O=C(NCc1ccsc1)c1ccc(-n2cccc2)cc1 | 6.14% (active) |
| CC1=C(C(=O)OCC2CCCO2)C(c2ccccc2F)C2=C(CCCC2=O)N1 (stereo not drawn) | 0.289% (inactive) |
| COc1ccc(COC(=O)C2=C(C)NC3=C(C(=O)CCC3)C2c2cccc([N+](=O)[O-])c2)cc1 (stereo not drawn) | -0.575% (inactive) |
| CCOC(=O)c1c(NC(=O)CSc2nc3ccccc3[nH]2)sc2c1CCC2 | -0.467% (inactive) |
| CC1=C(C(=O)Nc2ccccc2C(F)(F)F)C(c2ccccn2)C2=C(CC(C)(C)CC2=O)N1 (stereo not drawn) | 0.421% (inactive) |

| SMILES | activation |
| --- | --- |
| COc1cc(OC)c(OC)cc1/C=N/N=C1\NC(=O)C(CC(=O)O)S1 (stereo not drawn) | 0.825% (inactive) |
| COc1ccc(CCNC(=O)c2ccccc2C(=O)O)cc1OC | -1.14% (inactive) |
| O=C1/C(=C\c2ccccc2)C(N2CCOCC2)=NN1c1ccc([N+](=O)[O-])cc1 | 6.57% (active) |
| O=C(CCc1ccccc1)Nc1cccc(C(=O)N2CCOCC2)c1 | 11.5% (active) |
| COc1cn2c(cc1=O)C(=O)N(CCNC(=O)c1cccc(F)c1)CC2 | 0.552% (inactive) |
| CCOC(=O)C1=C(N)OC2=C(C(=O)CC(C)(C)C2)C1c1cc(OC)ccc1F (stereo not drawn) | -1.02% (inactive) |
| COCCN1C(=O)CC(CC(=O)N(C)C(C)C)(c2ccccc2F)C1=O (stereo not drawn) | -1.69% (inactive) |
| O=C(NCCOc1ccccc1)c1cnc(N2CCN(c3ccccn3)CC2)s1 | 7.58% (active) |
| COc1cc(-c2ncnn2-c2ccc(Cl)cc2)ccc1OCc1ccccc1 | -3.78% (inactive) |
| C[C@H]1Cc2c(COc3ccccc3)nc3c(c2CO1)CN(C(=O)NCc1ccco1)CC3 | 8.56% (active) |
| Cn1c(=NC(=O)CN2C(=O)c3ccccc3C2=O)sc2cc(F)cc(F)c21 | 0.254% (inactive) |
| COc1cccc(/C=N/N=C2/NC(=O)CS2)c1O | -1.32% (inactive) |
| Cc1ccc(NC(=O)CSc2nnc(-c3ccc(O)cc3)n2C)cc1N | -0.276% (inactive) |
| CCOc1cccc(NC(=O)Cn2nc(-c3ccc4c(c3)OCCO4)ccc2=O)c1 | 8% (active) |
| c1cnc(N2CCN(Cc3cccc4ccccc34)CC2)nc1 | 0.32% (inactive) |
| COc1ccc(CC(=O)Nc2ccc(-c3nnc(-c4ccccc4)o3)cc2)cc1 | 7.27% (active) |
| CNC(=O)c1ccc(CN(c2ccc(C)c(C)c2)S(C)(=O)=O)cc1 | 0.29% (inactive) |
| COc1cccc(CNC(=O)CCC(=O)N2CC(C)Oc3ccc(C)cc32)c1 (stereo not drawn) | 0.215% (inactive) |
| CCOc1ccccc1NC(=O)CCc1nc(-c2ccc(OC)c(OC)c2)no1 | -1.02% (inactive) |
| Cc1cccc(C)c1-n1c(N)c(C(=O)NCc2ccccc2)sc1=S | -0.178% (inactive) |
| Cc1cc(=O)[nH]c(NCCC(=O)O)n1 | 0.811% (inactive) |

| SMILES | activation |
| --- | --- |
| Cc1cc(NC(=O)CSc2nnc3c(n2)[nH]c2ccc(S(=O)(=O)N4CCOCC4)cc23)no1 | -0.982% (inactive) |
| CCN1CCCC1CNc1nc(=S)[nH]c2ccccc12 (stereo not drawn) | 9.1% (active) |
| O=C(COc1ccc(CO)cc1)Nc1ccc(Cl)c(Cl)c1 | 8.11% (active) |
| Cc1cc(N2CCOCC2)ccc1/C=C1\C(=O)NC(=S)N(c2ccccc2)C1=O | 0.368% (inactive) |
| CCc1ccc(NC(=O)CCS(=O)(=O)c2cc3c(cc2Cl)NC(=O)CO3)cc1 | 0.977% (inactive) |
| O=C(Cn1c(=O)n(Cc2ccc(F)cc2)c(=O)c2cccnc21)Nc1ccccc1F | 0.571% (inactive) |
| CCOC(=O)C1(Cc2cccc(OC)c2)CCCN(C(=O)COc2ccccc2OC)C1 (stereo not drawn) | 2.47% (inactive) |
| O=C1CC(N2CCN(c3ccc(Cl)cc3)CC2)C(=O)N1c1ccc(Cl)c(Cl)c1 (stereo not drawn) | -0.621% (inactive) |
| CC(C)n1nccc1-c1nnc(NC(=O)Cc2ccc(F)cc2)o1 | 3.52% (inactive) |
| Cc1ccc(CNC(=O)CCCCCn2c(SCc3cc(=O)n4ccccc4n3)nc3ccsc3c2=O)cc1 | 1.39% (inactive) |
| O=S(=O)(NCC(c1cccnc1)N1CCN(c2ccccc2)CC1)c1ccc(F)cc1 (stereo not drawn) | -1.39% (inactive) |
| Cc1ccc(C(=O)Oc2ccccc2/C=N/N=C2\NC(=O)C(CC(=O)O)S2)cc1 (stereo not drawn) | 7.49% (active) |
| COCCNC(=S)N1CCN(c2ncccn2)CC1 | -1.93% (inactive) |
| O=C(COc1ccc(Br)cc1Cl)NCCO | 0.504% (inactive) |
| O=C(CC12CC3CC(CC(C3)C1)C2)Nc1ccc2c(c1)COC2=O | -1.36% (inactive) and 1.16% (inactive) |
| COc1cc(C(=O)Nc2c3c(nn2-c2ccc(F)cc2)CSC3)cc(OC)c1OC | 1.91% (inactive) |
| Cc1ccc(NC(=O)Cn2c(C)c(C=O)c3ccccc32)cc1C | 1.3% (inactive) |
| COc1ccc(Cn2cc[nH]c(=O)c2=O)cc1 | -0.548% (inactive) |
| O=C(C1CCCN1S(=O)(=O)c1ccc(Cl)cc1)N1CCCc2ccccc21 (stereo not drawn) | -1.26% (inactive) |
| Cc1ccc(S(=O)(=O)Cn2nnnc2CN2CCN(c3cccc(Cl)c3)CC2)cc1 | -0.91% (inactive) |
| O=C(NCCOc1ccccc1)c1cnc(N2CCCC2CO)s1 (stereo not drawn) | -3.77% (inactive) |
